From PubChem BioAssay (NCI)
Several values for one entry are separate records, joined by “and”; a condition that tells them apart may be missing. Equal entries are not always repeated. This is part of a sample that, as a whole, favours compounds with a hit. Of some 83,000 tested, about 20% had one in any assay.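 Plates (96-well) were seeded with cells, treated with compound at one concentration, and incubated for 48 hours before percent growth was determined.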 Activity calls are given as the source filed them. How the source made its calls: active means growth percent below 10; inactive means the rest.

How the values were obtained:
Test in all cases: NCI-60 one-dose screen, 48 h (100 = growth as untreated, 0 = no growth, -100 = all killed)
Details in all cases: 10 µM unless noted
HCT-15 colon = tested on: HCT-15 colon
HT29 colon = tested on: HT29 colon
SNB-75 CNS = tested on: SNB-75 CNS
SNB-19 CNS = tested on: SNB-19 CNS
U251 CNS = tested on: U251 CNS
PC-3 prostate = tested on: PC-3 prostate
SK-MEL-5 melanoma = tested on: SK-MEL-5 melanoma
UACC-62 melanoma = tested on: UACC-62 melanoma
LOX IMVI melanoma = tested on: LOX IMVI melanoma
SK-MEL-28 melanoma = tested on: SK-MEL-28 melanoma
SK-MEL-2 melanoma = tested on: SK-MEL-2 melanoma
EKVX NSCLC = tested on: EKVX NSCLC
SN12C renal = tested on: SN12C renal
UO-31 renal = tested on: UO-31 renal
TK-10 renal = tested on: TK-10 renal
ACHN renal = tested on: ACHN renal
CAKI-1 renal = tested on: CAKI-1 renal
A498 renal = tested on: A498 renal
CCRF-CEM leukemia = tested on: CCRF-CEM leukemia
MOLT-4 leukemia = tested on: MOLT-4 leukemia

SMILES | growth (HCT-15 colon) | growth (HT29 colon) | growth (SNB-75 CNS) | growth (SNB-19 CNS) | growth (U251 CNS) | growth (PC-3 prostate) | growth (SK-MEL-5 melanoma) | growth (UACC-62 melanoma) | growth (LOX IMVI melanoma) | growth (SK-MEL-28 melanoma) | growth (SK-MEL-2 melanoma) | growth (EKVX NSCLC) | growth (SN12C renal) | growth (UO-31 renal) | growth (TK-10 renal) | growth (ACHN renal) | growth (CAKI-1 renal) | growth (A498 renal) | growth (CCRF-CEM leukemia) | growth (MOLT-4 leukemia)
COc1ccc(C2=C(CN)C(O)NC(=NCC(=O)c3ccc4ccccc4c3)N2)cc1 (stereo not given) | 106% (inactive) | 101% (inactive) | 87.2% (inactive) | 104% (inactive) | 102% (inactive) | 104% (inactive) | 108% (inactive) | 101% (inactive) | 95.5% (inactive) | 103% (inactive) | 99.9% (inactive) | 113% (inactive) | 103% (inactive) | 81% (inactive) | 98.1% (inactive) | 94.5% (inactive) | 94.5% (inactive) | 118% (inactive) | 110% (inactive) | 98% (inactive)
CC/C=C\C/C=C\C[C@H](O)C/C=C1/C(=O)C=C[C@@H]1C/C=C\CCCC(=O)OC | -25.8% (active) | -25.4% (active) | 53.3% (inactive) | 20.2% (inactive) | -73.3% (active) | -36.6% (active) | -94.9% (active) | -56% (active) | -80.5% (active) | -38% (active) | -16.9% (active) | 24.8% (inactive) | -29.2% (active) | -83.3% (active) | 5.09% (active) | -75.9% (active) | -1.75% (active) | 21.9% (inactive) | -11.7% (active) | -10.5% (active)
COc1ccc(/C=N/C2=C(C#N)C(c3ccccc3)c3c(ccc4ccccc34)O2)cc1 (stereo not given) | 22.5% (inactive) | 5.31% (active) | -39.4% (active) | 22.9% (inactive) | 24.1% (inactive) | 23.3% (inactive) | 20.8% (inactive) | 37.3% (inactive) | 28.5% (inactive) | 64.7% (inactive) | 49.7% (inactive) | 32.7% (inactive) | 48% (inactive) | 37.5% (inactive) | 64.4% (inactive) | 35.3% (inactive) | 13.9% (inactive) | -6.08% (active) | 15.2% (inactive) | 27.3% (inactive)
Clc1ccc(/C=N\N2CCCCCC2)cc1 | 95.7% (inactive) and 92.9% (inactive) | 101% (inactive) and 84.9% (inactive) | 100% (inactive) and 110% (inactive) | 96.4% (inactive) and 109% (inactive) | 92.3% (inactive) and 98.5% (inactive) | 105% (inactive) | 98.2% (inactive) and 106% (inactive) | 92.1% (inactive) and 104% (inactive) | 102% (inactive) | 104% (inactive) and 107% (inactive) | 122% (inactive) and 106% (inactive) | 88.7% (inactive) and 90.9% (inactive) | 90.9% (inactive) and 106% (inactive) | 88.4% (inactive) | 105% (inactive) and 103% (inactive) | 99.5% (inactive) and 102% (inactive) | 124% (inactive) and 94.9% (inactive) | 79.6% (inactive) | 101% (inactive) | 109% (inactive) and 99.4% (inactive)
CCOC(=O)CC1CSC(c2cccc(Cl)c2)=N1 (stereo not given) | 106% (inactive) | 102% (inactive) | 106% (inactive) | 106% (inactive) | 102% (inactive) | 103% (inactive) | 100% (inactive) | 101% (inactive) | 95.7% (inactive) | 110% (inactive) | 109% (inactive) | 100% (inactive) | 106% (inactive) | 96.4% (inactive) | 92.1% (inactive) | 109% (inactive) | 97.8% (inactive) | 81.9% (inactive) | 102% (inactive) | 95% (inactive)
COc1ccc(-c2ccccc2)cc1-c1c(Nc2cc(Cl)cc(Cl)c2O)c(=O)c1=O | 10.2% (inactive) | 44.6% (inactive) | -8.42% (active) | 10.9% (inactive) | 6.59% (active) | 12.5% (inactive) | -40.7% (active) | 10.6% (inactive) | 7.28% (active) | 20% (inactive) | -26.5% (active) | 10.2% (inactive) | 6.31% (active) | 6.3% (active) | 12.8% (inactive) | 3.24% (active) | -12.6% (active) | -17.6% (active) | 19.5% (inactive) | 13.2% (inactive)
O=C1c2cccc3cccc(c23)C(=O)N1N1C(=O)c2cccc3c(N4CCNCC4)ccc(c23)C1=O | 50.6% (inactive) | 87.3% (inactive) | 92.2% (inactive) | 88.5% (inactive) | 86.3% (inactive) | 85.1% (inactive) | 92.8% (inactive) | 95.7% (inactive) | 86.5% (inactive) | 109% (inactive) | 101% (inactive) | 97.9% (inactive) | 89.8% (inactive) | 71.6% (inactive) | 113% (inactive) | 87.8% (inactive) | 92.4% (inactive) | 75.1% (inactive) | 19.5% (inactive) | 61.5% (inactive)
COC(=O)c1nc(-c2ccccc2)oc1S(=O)(=O)N(C)CCO | 42.5% (inactive) | 35.7% (inactive) | 95.5% (inactive) | 92.3% (inactive) | 82.7% (inactive) | 63.2% (inactive) | 96% (inactive) | 77.2% (inactive) | 71.6% (inactive) | 69.8% (inactive) | 82.1% (inactive) | 77.5% (inactive) | 87.6% (inactive) | 59.2% (inactive) | 43.9% (inactive) | 49.2% (inactive) | 54.7% (inactive) | 112% (inactive) | 16.2% (inactive) | 45.2% (inactive)
COc1ccccc1/C=C/C(=O)/C=C/c1ccccc1OC | -2.72% (active) and -27.6% (active) | -42.7% (active) and -16.4% (active) | 45.2% (inactive) and 12.6% (inactive) | 33.5% (inactive) and 38.5% (inactive) | -81% (active) and -40.1% (active) | 0.508% (active) and 17% (inactive) | -89.4% (active) and -77% (active) | -61.6% (active) and -64.3% (active) | -60.1% (active) and -53.8% (active) | -58.9% (active) and -57.8% (active) | 2.6% (active) and 1.3% (active) | 12.6% (inactive) | -27.2% (active) and -3.57% (active) | -89.9% (active) and -54.9% (active) | -11.8% (active) and 0.143% (active) | -62.5% (active) and -84.2% (active) | 17.5% (inactive) and 4.88% (active) | -48.3% (active) and 22.8% (inactive) | 15.5% (inactive) and 6.56% (active) | 14.8% (inactive) and 12.1% (inactive)
O=Nc1c(O)ccc2ccccc12 | 43% (inactive) and 103% (inactive) | 24.7% (inactive) and 109% (inactive) | 114% (inactive) | 105% (inactive) and 106% (inactive) | 99.4% (inactive) | 6.57% (active) and 72.4% (inactive) | 80.9% (inactive) and 82.8% (inactive) | 21.2% (inactive) and 87.4% (inactive) | 3.68% (active) and 73.6% (inactive) | 83% (inactive) and 102% (inactive) | 36.5% (inactive) and 107% (inactive) | 91.4% (inactive) | 4.86% (active) and 93.6% (inactive) | 55.3% (inactive) and 52.1% (inactive) | 115% (inactive) | 57.7% (inactive) and 83.3% (inactive) | 71.2% (inactive) and 96.3% (inactive) | 84.6% (inactive) and 99.1% (inactive) | 20.6% (inactive) and 58.4% (inactive) | 71.3% (inactive) and 72.6% (inactive)
C=C1C(=O)O[C@@H]2[C@H]3[C@H](COC(C)=O)[C@@H](OC(C)=O)C[C@H]3C(=C)[C@@H](O)C[C@@H]12 | 91.5% (inactive) | 89.6% (inactive) | 74.8% (inactive) | 93.7% (inactive) | 89.9% (inactive) | 88.9% (inactive) | 89.2% (inactive) | 85% (inactive) | 93% (inactive) | 106% (inactive) | 88% (inactive) | 110% (inactive) | 92.9% (inactive) | 87.9% (inactive) | 82.4% (inactive) | 85.9% (inactive) | 87.8% (inactive) | 121% (inactive) | 61.8% (inactive) | 89.8% (inactive)
COc1nc(=O)n(C2C=CC(=O)O2)cc1F (stereo not given) | 58.5% (inactive) | 55.8% (inactive) | 90.2% (inactive) | 97.8% (inactive) | 103% (inactive) | 110% (inactive) | 94.9% (inactive) | 59.7% (inactive) | 64.9% (inactive) | 96% (inactive) | 106% (inactive) | 78.4% (inactive) | 94.8% (inactive) | 56.3% (inactive) | 61.3% (inactive) | 31.7% (inactive) | 40.1% (inactive) | 97.9% (inactive) | 48.7% (inactive) | 33.5% (inactive)
COc1ccc(/C(C)=C(\c2ccc(OCCN3CCCCCC3)cc2)c2ccc(OC(=O)C3CCCCC3)cc2)cc1 | -76.7% (active) | -71% (active) | -11.1% (active) | 3.58% (active) | -84.9% (active) | -49.8% (active) | -99.7% (active) | -73.7% (active) | -93.5% (active) | -84.5% (active) | -78.3% (active) | -25.3% (active) | -87.2% (active) | -96.9% (active) | -79.2% (active) | -88.5% (active) | -34.4% (active) | -3.54% (active) | -31.5% (active) | -13.7% (active)
